Measurements published in the supplement of paper PMC10849652.
Targets with a hit are over-represented here; the source holds about 7,900 in all. About 0.6% of all pairs of compound and target were hits. Values without a mark were called inactive.

Assays:
Test in all cases: log2 fold change, soluble protein after heating vs DMSO (PISA); higher = thermal stabilisation; K562 cells, 10 uM, 30 min; active = over 0.2 and 3.5 SD of the protein, either way, in both replicates (recomputed)
[1] = compound: C#Cc1cccc(Nc2ncnc3cc(OCCOC)c(OCCOC)cc23)c1 [erlotinib]
Outline: (§1)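 Values are thermal stability changes relative to control samples and are taken from duplicates. They are stated as log2 fold changes. Before quantification by TMTpro 16plex LC-MS/MS with equalised channel sums, K562 cells at 2×10^6 cells/mL were treated with 10 μM compound for 30 min, heated in aliquots for 3 min across 48°C-58°C, pooled, extracted in PBS with 0.5% NP-40 at 4°C, and centrifuged at 21,000xg for 90 min to give the soluble supernatant.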

[2] = compound: C/C(=N\NC(=O)C1=CC(=CC=C1)S(=O)(=O)N2CCOCC2)/C3=C(C=CC(=C3)Cl)O
Outline: as §1

[3] = compound: C1=CC(=C(C=C1Cl)C2=NC3=NC=CN=C3C(=N2)NC4=CC=NC=C4)F
Outline: as §1

[4] = compound: C1=CC(=CC=C1C2=NC3=C(N2)C=C(C=C3)C(=O)N)OC4=CC=C(C=C4)Cl
Outline: as §1

[5] = compound: C1=CC2=C(C=CC(=C2)/C=C\3/C(=O)NC(=NCC4=CC=CS4)S3)N=C1
Outline: as §1

[6] = compound: C1=CC2=NC=CN=C2C=C1/C=C/3\C(=O)NC(=O)S3
Outline: as §1

[7] = compound: C1=CC=C(C=C1)C2=NC(=C(N2)C3=CC=NC=C3)C4=CC(=C(C=C4)Cl)O
Outline: as §1

[8] = compound: C1=CC=C2C(=C1)C3=NNC4=CC=CC(=C43)C2=O
Outline: as §1

[9] = compound: C1CCN(C1)C(=O)NC2=CC=CC(=C2)NC3=NC=C(C(=N3)NCCC4=CN=CN4)Br
Outline: as §1

[10] = compound: C1CN(CCC1(CC2=CC=C(C=C2)Cl)N)C3=NC=NC4=C3C=CN4
Outline: as §1

[11] = compound: C1COCCN1CCN2C3=CC=CC=C3N=C2NC(=O)C4=CC(=CC=C4)[N+](=O)[O-] [IRAK-1-4 Inhibitor I]
Outline: as §1

[12] = compound: C=CC(=O)N1CCC[C@@H](n2nc(-c3ccc(Oc4ccccc4)cc3)c3c(N)ncnc32)C1 [ibrutinib]
Outline: as §1

[13] = compound: CC(=O)c1cnc2ccc(-c3cc(Cl)c(O)c(Cl)c3)nc2c1N[C@H]1CC[C@H](CN(C)C)CC1
Outline: as §1

[14] = compound: CC(C)(C)Cn1c(N)nc2ccc(-c3[nH]c(C(C)(C)C)nc3-c3ccc(F)cc3)nc21 [ralimetinib]
Outline: as §1

[15] = compound: CC(C)(O)CC(=O)NCCn1ccc2ncnc(Nc3ccc(Oc4cccc(C(F)(F)F)c4)c(Cl)c3)c21
Outline: as §1

[16] = compound: CC(C)C1=C2N=C(C=C(N2N=C1)NCC3=CC=CC=C3)NCCCCCCN
Outline: as §1

[17] = compound: CC(C)C[C@@H](C=O)NC(=O)[C@H](CC(C)C)NC(=O)[C@H](CC(C)C)NC(=O)OCc1ccccc1
Outline: as §1

[18] = compound: CC(C)N(C[C@H]1O[C@@H](n2cnc3c(N)ncnc32)[C@H](O)[C@@H]1O)[C@H]1C[C@@H](CCc2nc3cc(C(C)(C)C)ccc3[nH]2)C1 [pinometostat]
Outline: as §1

[19] = compound: CC1=C(C(CC(=O)N1)C2=CC=C(C=C2)C(F)(F)F)C(=O)NC3=C(C=C4C(=C3)C=NN4)F
Outline: as §1

[20] = compound: CC1=C(C2=C(C=C1)C(=O)C3=CC=CC=C3N2CCCN)C
Outline: as §1

Chain of UniProt Q53FZ2 (Q53FZ2 whole entry, looked up): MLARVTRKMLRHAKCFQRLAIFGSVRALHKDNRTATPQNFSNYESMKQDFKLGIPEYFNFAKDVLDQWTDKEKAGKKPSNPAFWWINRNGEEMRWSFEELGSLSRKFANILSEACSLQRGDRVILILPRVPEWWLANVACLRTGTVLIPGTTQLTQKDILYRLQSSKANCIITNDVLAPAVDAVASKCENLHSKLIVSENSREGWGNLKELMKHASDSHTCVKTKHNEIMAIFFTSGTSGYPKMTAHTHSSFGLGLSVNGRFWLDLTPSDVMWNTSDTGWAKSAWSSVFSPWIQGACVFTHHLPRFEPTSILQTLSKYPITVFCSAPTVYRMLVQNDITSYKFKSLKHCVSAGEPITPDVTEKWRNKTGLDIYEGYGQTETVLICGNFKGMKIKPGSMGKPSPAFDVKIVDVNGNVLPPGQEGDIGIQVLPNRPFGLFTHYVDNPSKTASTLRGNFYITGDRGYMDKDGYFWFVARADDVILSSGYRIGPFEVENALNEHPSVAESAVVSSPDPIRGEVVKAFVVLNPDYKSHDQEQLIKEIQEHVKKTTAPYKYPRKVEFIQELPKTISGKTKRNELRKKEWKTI
Chain of UniProt Q5T9A4 (Q5T9A4 whole entry, looked up): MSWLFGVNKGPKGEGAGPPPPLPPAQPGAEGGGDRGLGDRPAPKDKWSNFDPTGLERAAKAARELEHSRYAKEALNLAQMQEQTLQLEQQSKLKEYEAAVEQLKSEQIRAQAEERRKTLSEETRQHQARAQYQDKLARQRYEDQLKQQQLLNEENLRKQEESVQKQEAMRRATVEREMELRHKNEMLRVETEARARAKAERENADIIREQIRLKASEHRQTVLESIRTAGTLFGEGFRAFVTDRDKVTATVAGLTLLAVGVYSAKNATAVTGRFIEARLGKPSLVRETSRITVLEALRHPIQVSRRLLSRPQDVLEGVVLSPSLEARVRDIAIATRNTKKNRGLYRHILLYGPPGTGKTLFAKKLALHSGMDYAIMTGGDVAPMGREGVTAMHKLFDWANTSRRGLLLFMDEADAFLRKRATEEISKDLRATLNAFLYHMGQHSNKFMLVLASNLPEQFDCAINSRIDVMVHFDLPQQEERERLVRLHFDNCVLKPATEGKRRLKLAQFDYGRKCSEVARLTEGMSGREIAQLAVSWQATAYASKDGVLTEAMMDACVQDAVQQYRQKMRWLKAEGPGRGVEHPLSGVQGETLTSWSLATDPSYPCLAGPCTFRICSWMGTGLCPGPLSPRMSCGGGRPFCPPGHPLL
Chain of UniProt Q13795 (Q13795 whole entry, looked up): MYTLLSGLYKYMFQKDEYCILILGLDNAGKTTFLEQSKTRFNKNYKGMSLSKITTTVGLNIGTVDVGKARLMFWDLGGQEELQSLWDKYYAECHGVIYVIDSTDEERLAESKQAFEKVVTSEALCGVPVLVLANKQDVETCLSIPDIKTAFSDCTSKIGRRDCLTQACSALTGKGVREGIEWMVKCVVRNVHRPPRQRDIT
Chain of UniProt O95573 (O95573 whole entry, looked up): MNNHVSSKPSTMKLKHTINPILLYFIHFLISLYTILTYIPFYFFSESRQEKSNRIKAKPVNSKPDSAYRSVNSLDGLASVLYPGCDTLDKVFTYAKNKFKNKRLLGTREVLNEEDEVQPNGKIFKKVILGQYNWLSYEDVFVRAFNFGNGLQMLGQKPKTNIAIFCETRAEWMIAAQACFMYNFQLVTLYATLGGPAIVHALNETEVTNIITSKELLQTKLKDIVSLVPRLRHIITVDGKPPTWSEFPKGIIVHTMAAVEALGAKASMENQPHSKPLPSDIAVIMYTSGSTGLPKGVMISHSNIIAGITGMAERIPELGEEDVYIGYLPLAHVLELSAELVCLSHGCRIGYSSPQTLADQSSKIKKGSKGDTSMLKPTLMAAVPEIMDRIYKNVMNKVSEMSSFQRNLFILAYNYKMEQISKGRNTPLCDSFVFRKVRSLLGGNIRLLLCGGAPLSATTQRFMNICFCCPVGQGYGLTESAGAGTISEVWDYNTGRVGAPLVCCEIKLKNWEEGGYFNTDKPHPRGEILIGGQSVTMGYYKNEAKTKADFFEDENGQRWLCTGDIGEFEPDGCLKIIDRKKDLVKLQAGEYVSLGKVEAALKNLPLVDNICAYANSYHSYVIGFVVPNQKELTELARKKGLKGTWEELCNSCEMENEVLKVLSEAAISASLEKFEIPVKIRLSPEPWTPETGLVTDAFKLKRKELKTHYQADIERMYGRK
Chain of UniProt Q9BX63 (Q9BX63 whole entry, looked up): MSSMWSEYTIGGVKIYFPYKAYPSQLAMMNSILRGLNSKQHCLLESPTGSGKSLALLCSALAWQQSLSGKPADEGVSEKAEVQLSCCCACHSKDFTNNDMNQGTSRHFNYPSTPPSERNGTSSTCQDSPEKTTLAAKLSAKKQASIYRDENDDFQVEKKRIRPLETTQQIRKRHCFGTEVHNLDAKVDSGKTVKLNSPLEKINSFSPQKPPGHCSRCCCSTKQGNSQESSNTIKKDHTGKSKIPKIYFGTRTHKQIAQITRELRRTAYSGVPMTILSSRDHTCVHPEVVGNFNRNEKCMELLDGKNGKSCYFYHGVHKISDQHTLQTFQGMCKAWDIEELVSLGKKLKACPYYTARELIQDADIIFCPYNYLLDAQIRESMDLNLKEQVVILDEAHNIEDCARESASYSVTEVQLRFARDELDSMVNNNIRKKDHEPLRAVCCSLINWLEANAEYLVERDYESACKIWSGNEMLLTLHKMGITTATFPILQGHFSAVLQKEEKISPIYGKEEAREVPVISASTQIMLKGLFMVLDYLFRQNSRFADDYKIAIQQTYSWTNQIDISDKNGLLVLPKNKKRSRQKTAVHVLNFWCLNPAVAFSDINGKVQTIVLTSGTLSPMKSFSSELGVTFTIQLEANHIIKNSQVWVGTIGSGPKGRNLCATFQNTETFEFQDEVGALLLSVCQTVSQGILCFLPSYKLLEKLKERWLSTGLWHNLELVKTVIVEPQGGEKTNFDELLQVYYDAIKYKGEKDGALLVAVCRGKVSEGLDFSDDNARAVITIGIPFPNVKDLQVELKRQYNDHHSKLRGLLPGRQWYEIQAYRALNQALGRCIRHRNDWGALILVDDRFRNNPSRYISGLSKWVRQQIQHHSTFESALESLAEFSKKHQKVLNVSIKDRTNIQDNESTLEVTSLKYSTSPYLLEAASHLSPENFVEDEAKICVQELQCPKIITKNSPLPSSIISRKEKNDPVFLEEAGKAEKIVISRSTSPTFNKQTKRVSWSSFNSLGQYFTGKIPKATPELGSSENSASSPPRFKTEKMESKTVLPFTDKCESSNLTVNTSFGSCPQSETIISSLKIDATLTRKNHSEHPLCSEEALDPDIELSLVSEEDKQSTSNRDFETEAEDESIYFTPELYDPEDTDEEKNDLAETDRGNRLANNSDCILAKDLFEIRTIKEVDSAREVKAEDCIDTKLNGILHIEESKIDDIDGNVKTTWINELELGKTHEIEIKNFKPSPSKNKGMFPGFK
Chain of UniProt Q2TAA5 (Q2TAA5 whole entry, looked up): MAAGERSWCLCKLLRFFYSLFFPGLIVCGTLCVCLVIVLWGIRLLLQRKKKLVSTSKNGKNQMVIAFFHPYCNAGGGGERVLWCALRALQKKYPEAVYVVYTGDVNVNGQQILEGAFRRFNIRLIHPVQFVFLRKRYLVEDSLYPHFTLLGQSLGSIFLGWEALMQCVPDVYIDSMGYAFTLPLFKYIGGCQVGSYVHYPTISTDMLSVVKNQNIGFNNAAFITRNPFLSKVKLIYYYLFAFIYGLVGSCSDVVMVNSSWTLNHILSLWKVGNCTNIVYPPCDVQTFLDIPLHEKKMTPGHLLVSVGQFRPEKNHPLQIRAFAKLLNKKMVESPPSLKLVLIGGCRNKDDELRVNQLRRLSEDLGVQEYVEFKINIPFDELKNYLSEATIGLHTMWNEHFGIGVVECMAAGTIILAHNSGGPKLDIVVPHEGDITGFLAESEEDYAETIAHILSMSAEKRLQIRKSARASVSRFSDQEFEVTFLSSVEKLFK
Chain of UniProt Q66PJ3 (Q66PJ3 whole entry, looked up): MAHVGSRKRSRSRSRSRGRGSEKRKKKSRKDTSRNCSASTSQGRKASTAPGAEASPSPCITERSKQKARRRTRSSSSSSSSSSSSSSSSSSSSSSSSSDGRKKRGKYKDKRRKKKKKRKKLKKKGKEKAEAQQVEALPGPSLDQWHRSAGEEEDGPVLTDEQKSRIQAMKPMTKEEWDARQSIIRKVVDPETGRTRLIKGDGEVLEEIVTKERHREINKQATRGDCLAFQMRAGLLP
Chain of UniProt O14965 (O14965 whole entry, looked up): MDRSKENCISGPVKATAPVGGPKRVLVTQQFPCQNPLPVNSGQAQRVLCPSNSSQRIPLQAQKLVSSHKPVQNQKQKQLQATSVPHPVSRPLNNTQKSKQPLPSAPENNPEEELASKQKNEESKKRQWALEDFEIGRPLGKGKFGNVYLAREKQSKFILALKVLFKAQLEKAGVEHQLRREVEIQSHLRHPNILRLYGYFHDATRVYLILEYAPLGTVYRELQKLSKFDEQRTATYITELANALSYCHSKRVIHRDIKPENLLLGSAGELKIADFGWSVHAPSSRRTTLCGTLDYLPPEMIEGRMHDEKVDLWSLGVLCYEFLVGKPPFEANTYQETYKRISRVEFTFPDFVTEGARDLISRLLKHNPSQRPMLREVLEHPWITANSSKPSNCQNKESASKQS
Chain of UniProt Q8NFV4 (Q8NFV4 whole entry, looked up): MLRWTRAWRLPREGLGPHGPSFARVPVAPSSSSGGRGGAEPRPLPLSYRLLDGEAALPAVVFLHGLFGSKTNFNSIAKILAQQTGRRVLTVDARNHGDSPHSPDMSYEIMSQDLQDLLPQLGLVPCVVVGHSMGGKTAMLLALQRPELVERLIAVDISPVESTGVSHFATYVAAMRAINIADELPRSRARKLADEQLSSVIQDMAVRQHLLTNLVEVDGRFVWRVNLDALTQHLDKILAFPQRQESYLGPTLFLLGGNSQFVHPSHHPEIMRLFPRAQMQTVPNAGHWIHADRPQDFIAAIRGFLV

| Target | log2 fold change [1] | log2 fold change [2] | log2 fold change [3] | log2 fold change [4] | log2 fold change [5] | log2 fold change [6] | log2 fold change [7] | log2 fold change [8] | log2 fold change [9] | log2 fold change [10] | log2 fold change [11] | log2 fold change [12] | log2 fold change [13] | log2 fold change [14] | log2 fold change [15] | log2 fold change [16] | log2 fold change [17] | log2 fold change [18] | log2 fold change [19] | log2 fold change [20] |
| --- | --- | --- | --- | --- | --- | --- | --- | --- | --- | --- | --- | --- | --- | --- | --- | --- | --- | --- | --- | --- |
| ATP13A3 (UniProt Q9H7F0) | 0.043 | -0.046 | 0.05 | 0.018 | 0.016 | 0.038 | -0.006 | -0.028 | 0.017 | 0.049 | 0.043 | -0.005 | 0.004 | -0.032 | -0.136 | -0.199 | 0.073 | -0.007 | 0.042 | -0.035 |
| ACSL3 (UniProt O95573) | -0.005 | 0.055 | 0.092 | 0.351 (active) | 0.078 | 0.031 | 0.06 | 0.069 | -0.005 | 0.039 | 0 | -0.001 | -0.035 | -0.009 | -0.086 | -0.025 | -0.009 | -0.004 | 0.023 | 0.035 |
| ARL6IP4 (UniProt Q66PJ3) | 0.041 | 0.06 | -0.085 | -0.01 | -0.08 | 0 | -0.12 | 0.117 | 0.003 | 0.039 | 0.049 | 0.026 | 0.018 | 0.01 | 0 | 0.075 | 0.021 | -0.03 | 0.064 | 0.049 |
| AHSA1 (UniProt O95433) | 0.007 | 0.011 | 0.081 | -0.015 | 0.012 | 0.037 | 0.013 | 0.039 | -0.006 | 0.023 | 0.002 | -0.043 | -0.007 | 0 | -0.022 | -0.038 | -0.008 | -0.045 | 0.003 | 0 |
| BRIP1 (UniProt Q9BX63) | -0.009 | 0.076 | -0.153 | 0.018 | 0.075 | -0.082 | -0.048 | 0.023 | -0.064 | -0.045 | 0.017 | 0.12 | -0.073 | 0.006 | 0.039 | -0.036 | -0.064 | 0.084 | -0.01 | 0.333 (active) |
| ATAD3B (UniProt Q5T9A4) | -0.027 | -0.018 | -0.128 | -0.006 | -0.005 | -0.002 | -0.06 | 0.066 | 0.01 | -0.091 | -0.05 | 0.045 | -0.01 | 0.122 | -0.011 | -0.472 (active) | 0.066 | 0.276 | 0.077 | 0.024 |
| ATR (UniProt Q13535) | 0.014 | -0.011 | -0.039 | 0.018 | 0.02 | 0.02 | -0.017 | 0.086 | -0.029 | 0.046 | 0.093 | 0.031 | 0.021 | -0.03 | -0.077 | 0.046 | 0.037 | 0.101 | 0.002 | 0.109 |
| ABHD11 (UniProt Q8NFV4) | 0.03 | -0.041 | 0.078 | -0.033 | 0.113 | -0.067 | 0.045 | 0.043 | -0.079 | 0.01 | -0.031 | 0.031 | -0.007 | -0.123 | -0.006 | -0.043 | 0.068 | -0.027 | -0.016 | 0.026 |
| ARFRP1 (UniProt Q13795) | -0.018 | -0.017 | 0.096 | 0.008 | 0.12 | 0.048 | 0.057 | 0.015 | -0.013 | 0.032 | -0.083 | 0.031 | 0.02 | 0.004 | -0.041 | -0.028 | -0.073 | 0.017 | -0.044 | 0.075 |
| AURKA (UniProt O14965) | 0.181 | 0.018 | -0.055 | -0.061 | -0.08 | -0.028 | 0.028 | 0.462 | 0.707 (active) | -0.313 | -0.05 | 0.193 | 0.914 (active) | 0.062 | -0.056 | -0.128 | 0.16 | 0.033 | 0.001 | 0.059 |
| ALG11 (UniProt Q2TAA5) | -0.015 | 0.042 | 0.075 | 0.013 | 0.074 | 0.054 | 0.009 | -0.048 | -0.045 | -0.014 | 0.003 | 0.09 | 0.053 | -0.014 | -0.112 | 0.037 | -0.064 | 0.032 | 0.002 | 0.23 (active) |
| ADAM15 (UniProt Q13444) | 0.314 | 0.154 | 0.03 | -0.223 | 0.035 | 0.068 | 0.043 | 0.08 | -0.042 | 0.013 | -0.026 | 0.045 | -0.199 | 0.024 | 0.008 | 0.14 | 0.053 | 0.046 | 0.027 | 0.033 |
| APOB (UniProt P04114) | 0.062 | 0.008 | 0.042 | -0.024 | -0.018 | 0.05 | 0.046 | -0.011 | 0.018 | -0.174 | 0.042 | -0.012 | 0.045 | -0.239 | -0.295 | -0.438 | 0.403 | -0.171 | 0.066 | 0.021 |
| ATP1A1 (UniProt P05023) | 0.003 | 0.02 | 0.017 | -0.012 | -0.036 | 0.012 | -0.017 | -0.032 | -0.015 | 0.057 | 0.071 | 0.03 | 0.007 | -0.029 | -0.006 | 0.182 | -0.002 | -0.006 | 0.001 | 0.009 |
| ARAF (UniProt P10398) | 0.014 | 0.096 | 0.061 | 0.014 | 0.26 | -0.012 | 0.077 | -0.187 | -0.017 | 0.035 | 0.011 | 0.005 | -0.13 | 0.097 | -0.064 | -0.056 | 0.021 | 0.043 | -0.018 | 0.041 |
| ACSM3 (UniProt Q53FZ2) | 0.078 | 0.01 | 0.076 | -0.235 | 0.088 | -0.009 | -0.078 | -0.072 | 0.009 | 0.01 | 0 | -0.021 | -0.11 | -0.003 | -0.397 (active) | -0.155 | -0.086 | 0.046 | -0.001 | 0.041 |
